# PI5P4K alpha inh: inhibitors of human PI5P4K alpha | AID 652105 | P48426 | max response, % | PI5P4Kalpha enzyme, ADP-Glo luminescence, 60 min; stronger effect = lower value | actives 1.2% (n = 330,000); active = max response of -50% or lower; inconclusive = between -30% and -50%; inactive = -30% or higher; also: value at the top dose of about 77 µM
#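 Human PI5P4Kalpha with substrate in 0.038 M HEPES pH 7.4, 0.28 mM EGTA, 0.1% CHAPS, 5% DMSO; reaction started with 5 microM ATP (final), 60 min at room temperature. ADP formed read by ADP-Glo luminescence.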
# G9a block: G9a (human) methyltransferase inhibition; Q96KQ7; G9a H3K9 monomethylation, AlphaScreen, 2 h; Potency, µM (highest dose often 102 µM), hits mostly inhibitors; actives 8.8% (n = 350,000); AID 504332; also: nearly all actives have a fitted effect of over 75% in size
#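 Enzyme 20 nM + cpd, 15 min RT; add b-H3K9 pep 500 nM / SAM 20 uM; 2 h RT; anti-H3K9me1 Ab 0.5 ug/mL + SA donor / anti-rabbit acceptor beads 20 ug/mL each, 10 min; AlphaScreen read.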
# L3MBTL1 block: L3MBTL1 (human) inhibition | AlphaScreen L3MBTL1–H3K9me1 peptide binding | Potency, µM (titrated, usually from 57.1 µM), most hits filed as inhibitors | actives 0.66% (n = 230,000); also: nearly all actives have a fitted effect of over 60% in size
#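 L3MBTL1 (50 nM) pre-complexed 30 min with biotinylated H3(1-15)K9me1 peptide (75 nM), then compounds added for 30 min at room temperature; AlphaScreen streptavidin donor/nickel chelate acceptor beads (10 ug/mL final) read after 30 min dark incubation.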
# JMJD2A Tudor inh: inhibitors of human JMJD2A Tudor domain. Potency, µM (series often up to 114 µM), actives largely listed as inhibitors. AlphaScreen JMJD2A-Tudor / H3K4me3 peptide binding. actives 4.4% (n = 390,000); also: nearly all actives have a fitted effect of over 50% in size
# HP1b chromo inh: HP1-beta chromodomain-methylated histone interaction inhibition; P83916; AlphaScreen HP1-beta / biotin-H3K9me3 peptide binding; Potency, µM (series often up to 114 µM), actives largely listed as inhibitors; actives 0.56% (n = 390,000); AID 540317; also: nearly all actives have a fitted effect of over 70% in size
#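 Compound inhibition of the preformed complex between 50 nM HP1-beta and 50 nM biotinylated H3K9me3 peptide was read by AlphaScreen. Buffer was PBS pH 7.4 with 0.01% Tween-20. Incubations ran 30 min at room temperature, with 10 ug/mL donor/acceptor beads.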
# BAZ2B inh: BAZ2B (human) inhibition; Potency, µM (series often up to 114 µM), actives largely listed as inhibitors; AlphaScreen BAZ2B-H3K14Ac peptide displacement; AID 504333; actives 4.4% (n = 360,000); Q9UIF8; also: nearly all actives have a fitted effect of over 60% in size
#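 In this displacement format the biotinylated H3(5-23) peptide acetylated at Lys14 serves as ligand at 50 nM, with BAZ2B at 50 nM in PBS pH 7.4 containing 0.01% Tween-20. Donor and acceptor beads are 10 ug/mL final.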
# Hits are given with their value; - = inactive; ? = inconclusive; . = not tested or not shown; [ ] = dose if it differs, or a comment. This is a sample that favours compounds with a hit; in the whole collection about 11% have one here. Unless noted, calls follow the shape of the dose curve; as a rule, active = well fitted inhibition curve with a large enough effect; inconclusive = small, poorly fitted or top-dose-only effect; inactive = no such curve, though single readings can be large or run the other way.
SMILES,PI5P4K alpha inh,G9a block,L3MBTL1 block,JMJD2A Tudor inh,HP1b chromo inh,BAZ2B inh
Cc1ccccc1CNC(=O)c1nn(-c2ccccc2F)nc1CO,.,-,.,-,-,-
Cc1nn(-c2ccccn2)c2c1C(c1c(F)cccc1Cl)C1=C(N2)c2ccccc2C1=O (stereo not drawn),.,?,-,.,.,8.9µM
O=C(Nc1ccc(F)c(F)c1)c1ccc(=O)n(Cc2ccc(F)cc2)c1,.,-,.,-,-,-
COCCn1c(=O)c(-c2ccc(F)cc2)nc2cnc(N3CCOCC3)nc21,.,-[0.501 µM],.,.,.,.
CCCCC(=O)Nc1ccc2c(c1)nc1n2CCSC1,-,?,.,-,-,-
COc1cc(NC(=O)c2noc3c2CCC3)c(OC)cc1Cl,.,?,.,45µM,?,50µM
CC(C)NC(=O)c1ccc(NC(=O)CC2SC(N3CCCC3)=NC2=O)cc1 (stereo not drawn),-,-[2.33 µM],-,-,-,-
C1CCC2(CC1)C1=C(CCCC1)Nc1nnnn12,-,?,-,-,-,.
CCn1nc(-c2ccccc2)c(-c2ccccc2)c(C(=O)OCCOC)c1=O,.,-,.,-,-,-
CCOC(=O)C1=NNC(C(=O)c2ccccc2)C1c1ccc(C)cc1 (stereo not drawn),-,-,-,-,-,-
Cc1[nH]c2ccccc2c1C(C#N)(C#N)C1C(=O)c2ccccc2C1=O,-,-[12.7 µM],?,13µM,11µM,7.9µM
COc1cccc(N2CC(C(=O)Nc3nnc(SCCN4CCOCC4)s3)CC2=O)c1 (stereo not drawn),-,39.8µM,.,-,-,-
CC(C)(C)c1ccc(C2=NC(=O)C(CC(=O)O)S2)cc1 (stereo not drawn),-,50µM,.,-,-,?
O=C(Nc1ccc2c(c1)OCCO2)c1c(F)cccc1F,.,-,-[11.4 µM],-,-,-
Cc1c(C#N)c(NC(=O)CCl)n(Cc2ccccc2)c1C,-,56µM,.,-,-,?
CC(C)(C)C(=O)OCc1cc(=O)n2nc(C3CCCCC3)sc2n1,.,-,.,-,-,-
Cc1cccc(N2CCN(S(=O)(=O)c3ccc(-c4cnc(C5CC5)o4)cc3)CC2)c1C,.,-[12.7 µM],.,-,-,?
CC(C)CN1C(=O)CC(Sc2ccccc2C(=O)O)C1=O (stereo not drawn),.,1.1µM,.,-,-,-
O=C(CCNC(=O)c1ccc([N+](=O)[O-])cc1)Nc1nccs1,-,50µM,-,-,-,-
COc1ccc(-n2c(SCC(=O)Nc3ccc(C(=O)O)cc3)nnc2-c2ccccc2)cc1OC,?,?,.,-,-,56µM
C=CCc1cc(OC)ccc1OCCN1CC(C)OC(C)C1 (stereo not drawn),-,7.1µM,-,5µM,?,28µM
O=C(O)CC/C(=C\c1ccc(Cl)c([N+](=O)[O-])c1)c1nc2ccccc2s1,-,-,-,-,-,-
Cc1cc(-c2csc(NC(=O)C3=COCCO3)n2)c(C)n1C,-,50µM,-,-,-,-
CCC(C(=O)N(C)Cc1ccccc1)n1nc(C)c2sc3ccccc3c2c1=O (stereo not drawn),.,-,.,-,-,-
COC(=O)c1c(NC(=O)CCCOc2ccc(C)cc2)sc2c1C(C(=O)OC)CC2 (stereo not drawn),.,1.12µM,.,-,?,?
SMILES,PI5P4K alpha inh,G9a block,L3MBTL1 block,JMJD2A Tudor inh,HP1b chromo inh,BAZ2B inh
COc1ccc(C)cc1NC(=O)COc1cc(=O)n(C)c2ccccc12,.,-,.,-,-,-
CC1=C(C(=O)Nc2cccnc2)C(c2ccccc2)n2nc(SCc3ccccc3Cl)nc2N1 (stereo not drawn),.,-,.,-,-,-
C/C=C(\C)CN1CCN(c2cc(C)ccc2C)CC1,.,1.3µM,-,5.6µM,?,-
Cc1nn2cc(-c3ccc(OC(C)C)cc3)nc2s1,.,-,.,-,-,?
Cc1nonc1NC(=O)CSc1nc2ccccc2[nH]1,-,-,-,-,-,-
CC(NC1=CC(=O)c2cccnc2C1=O)C(O)c1ccccc1 (stereo not drawn),-,.,.,56µM,-,.
Cc1ccc(-c2cc(C(=O)O)n[nH]2)s1,-,-,-,-[11.4 µM],-,-
O=C(C1CC1)N1CCc2cc(Br)cc(S(=O)(=O)N3CCN(c4cccc(C(F)(F)F)c4)CC3)c21,.,?,.,-,-,-
O=S(=O)(c1ccc(Cl)cc1)N1CCN(c2nc(-c3cccc(Br)c3)nc3ccccc23)CC1,.,.,.,-,-,.
CCC(C)C(NC(N)=O)C(=O)Nc1ccc(C)c(Cl)c1 (stereo not drawn),-,8.9µM,-,-,-,-
CCOc1ccc(NC(=O)CCc2nnc3n(C)c(=O)c4sccc4n23)cc1,.,-,.,-,-,-
Cc1ccc(OCC(COCc2ccccc2)NC(C)C)cc1 (stereo not drawn),-,.,.,1.41µM,?,.
Cc1c(N=C2NC(=O)/C(=C/c3ccc(O)cc3)S2)c(=O)n(-c2ccccc2)n1C,-,-,-,-,-,-
NS(=O)(=O)c1ccc(NC(=S)NCc2ccccc2)cc1,-,11µM,-,-,?,-
CCOCCCn1c(=N)c(C(=O)NCc2cccnc2)cc2c(=O)n3cc(C)ccc3nc21,.,-,.,-,-,-
Cc1cc2nc3s/c(=C/c4ccc(-c5ccccc5C(=O)O)o4)c(=O)n3c2cc1C,-86,3.5µM,.,32µM,?,50µM
CCOc1ccc2nc(SCC(=O)N(C)C3CCS(=O)(=O)C3)[nH]c2c1 (stereo not drawn),-,40µM,-,-,-,-
COc1ccc(NS(=O)(=O)c2cc(NC(=O)C3CCCO3)ccc2N2CCCC2)cc1 (stereo not drawn),-,25.1µM,-,-,-,-
O=C(CCc1ccccc1)Nc1ccc(S(=O)(=O)N2CCCC2)cc1,-,.,-,-,-,-

# Screening results (PubChem)
